In PubChem BioAssay (NCI) one finds growth data, which are given here for 12 compounds.

Among the test systems are DU-145 prostate; K-562 leukemia; MALME-3M melanoma; MDA-MB-231 breast; RXF 393 renal; SF-268 CNS; SF-295 CNS; SF-539 CNS; UACC-257 melanoma; M14 melanoma.
Assay in all cases: NCI-60 one-dose screen, 48 h (100 = growth as untreated, 0 = no growth, -100 = all killed)
What all share (conditions): 10 µM

The panel holds about 83,000 compounds, 20% with a hit somewhere; the sample as a whole holds those more often.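 The test compound was applied at a single concentration to cells in 96-well plates for 48 hours, and percent growth was recorded.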 Unmarked numbers belong to inactive results. The source made the active and inactive calls. Rule for the calls: active = growth percent below 10; inactive = the rest.

Consider `COc1ccccc1[C@H]1C(C(=O)c2ccc(O)cc2)C2(N[C@@H]1c1ccccc1)C(=O)Nc1ccc(Br)cc12` (stereo not given in full), for which the growth is 56% in the test on DU-145 prostate; 23.1% in the test with K-562 leukemia; 66.3% in the test with MALME-3M melanoma; 32.9% in the test with MDA-MB-231 breast; 13.5% in the test on RXF 393 renal; 53.1% in the test on SF-268 CNS. Besides, the growth is 27.9% in the test on SF-295 CNS, 51.8% with SF-539 CNS, 56.1% in the test with UACC-257 melanoma and 51.6% in the test on M14 melanoma.
`Brc1ccc(/C=C/c2n(Cc3ccc4ccccc4c3)c3ccccc3[n+]2Cc2ccc3ccccc3c2)cc1`: the growth was 3.53% (active) in the test on DU-145 prostate; -19.3% (active) with K-562 leukemia; -87.8% (active) with MALME-3M melanoma; -95.9% (active) in the test with MDA-MB-231 breast; -83.1% (active) with RXF 393 renal; -38.3% (active) with SF-268 CNS. The growth in the test on SF-295 CNS is -65.4% (active); in the test on SF-539 CNS, -98.4% (active); in the test on UACC-257 melanoma, -40.3% (active); in the test on M14 melanoma, -31.7% (active).
Take `COc1ccc(NC(=O)Nc2ccc(OCC(=O)N=Nc3c(O)[nH]c4ccc([N+](=O)[O-])cc34)cc2)cc1`: the growth in the test on DU-145 prostate is 91%; in the test with K-562 leukemia, 95.7%; in the test with MALME-3M melanoma, 94.5%; in the test with MDA-MB-231 breast, 56%; with RXF 393 renal, 107%; with SF-268 CNS, 63.7%. The growth was 100% in the test with SF-295 CNS, 73.3% with SF-539 CNS, 107% with UACC-257 melanoma and 118% in the test on M14 melanoma.
As to `Cn1cc(-c2cc(N)n3nc(-c4c[nH]c5ccc(Br)cc45)cc3n2)c2cccnc21`, the growth is -92.5% (active) in the test with DU-145 prostate; -3.96% (active) in the test with K-562 leukemia; -92.4% (active) in the test on MALME-3M melanoma; -85.6% (active) with MDA-MB-231 breast; -85.2% (active) in the test with RXF 393 renal; -45.7% (active) with SF-268 CNS. The growth in the test with SF-295 CNS was -91.9% (active); in the test with SF-539 CNS, -97.7% (active); in the test with UACC-257 melanoma, -84.3% (active); in the test on M14 melanoma it was -85.8% (active).
As for `COc1cc(/C=N/NC(=O)c2ccc3nc(-c4ccc(Cl)cc4)[nH]c3c2)cc(OC)c1OC`, the growth in the test with DU-145 prostate is -28.7% (active); with K-562 leukemia it was -12.4% (active); in the test on MALME-3M melanoma it was -92.8% (active); in the test with MDA-MB-231 breast it was -74.5% (active); in the test with RXF 393 renal, -84.3% (active); in the test on SF-268 CNS it was -33.9% (active). Besides, the growth with SF-295 CNS is -73.7% (active); in the test on SF-539 CNS, -95.7% (active); with UACC-257 melanoma, -47.7% (active); in the test on M14 melanoma, -28% (active).
In the case of `Brc1ccc(/C=N/Nc2ncnc3sc4c(c23)CCN(Cc2ccccc2)C4)cc1`, the growth is 47.2% in the test with DU-145 prostate; 20.9% with K-562 leukemia; 38.7% in the test on MALME-3M melanoma; 22.1% in the test with MDA-MB-231 breast; 66.7% in the test with RXF 393 renal; 74.2% in the test on SF-268 CNS. In addition, the growth in the test on SF-295 CNS was 58.7%; in the test with SF-539 CNS, 71.4%; with UACC-257 melanoma, 56.7%; with M14 melanoma, -12.1% (active).
Regarding `Cc1ccc(CSc2nc(Cl)c(C#N)c(-c3ccc(F)cc3)n2)cc1`, the growth in the test on DU-145 prostate is 75.1%; in the test on K-562 leukemia, 55.7%; in the test with MALME-3M melanoma, 113%; in the test on MDA-MB-231 breast, 96.5%; with RXF 393 renal, 70.2%; with SF-268 CNS it was 81.8%. Also, the growth was 70.2% in the test with SF-295 CNS, 71.8% in the test with SF-539 CNS, 75.3% with UACC-257 melanoma and 87.6% in the test with M14 melanoma.
In the case of `O=C(NC(=S)N1CCN(c2ncnc3c2cnn3-c2ccccc2)CC1)c1ccc(Cl)cc1`, the growth is 81.1% in the test with DU-145 prostate; 61.5% with K-562 leukemia; 56.1% in the test on MALME-3M melanoma; 57.1% with MDA-MB-231 breast; 43.1% with RXF 393 renal; 41.2% in the test on SF-268 CNS. The growth in the test on SF-295 CNS is 34.2%; in the test with SF-539 CNS it was 11.2%; in the test with UACC-257 melanoma, 83.8%; in the test with M14 melanoma, 79.9%.
As to `COc1ccc(OC)c(/C=N/NC(=O)c2ccc3nc(-c4ccc(Cl)cc4)[nH]c3c2)c1`, the growth in the test with DU-145 prostate is 48%; in the test with K-562 leukemia, 47.1%; with MALME-3M melanoma it was 81.6%; with MDA-MB-231 breast, 10.3%; in the test on RXF 393 renal, 3.46% (active); with SF-268 CNS, 57%. Further, the growth was 48.1% with SF-295 CNS, 54.7% in the test with SF-539 CNS, 114% with UACC-257 melanoma and 69.1% in the test on M14 melanoma.
`N#Cc1c(NC(=O)c2ccc(C(O)(C(F)(F)F)C(F)(F)F)cc2)sc2c1CCC(=O)C2`: the growth was 15.5% in the test with DU-145 prostate; -10.8% (active) with K-562 leukemia; -92.5% (active) in the test on MALME-3M melanoma; -89.7% (active) with MDA-MB-231 breast; -89% (active) with RXF 393 renal; -9.56% (active) in the test on SF-268 CNS. Moreover, the growth in the test with SF-295 CNS was -97% (active); in the test on SF-539 CNS, -96.2% (active); with UACC-257 melanoma, -61.6% (active); in the test on M14 melanoma, -68% (active).
In the case of `N#Cc1c(NC(=O)c2ccc(C(F)(F)F)cc2)sc2c1CCC(O)=C2`, the growth with DU-145 prostate is 38.5%; with K-562 leukemia, 8.86% (active); with MALME-3M melanoma, 23.2%; with MDA-MB-231 breast it was 13.5%; in the test on RXF 393 renal, 14.6%; in the test on SF-268 CNS it was 43.3%. Also, the growth with SF-295 CNS was 17.5%; in the test with SF-539 CNS, 3.2% (active); with UACC-257 melanoma it was 36%; with M14 melanoma it was 13%.
Consider `COc1ccc2nc(Nc3cccc(NC(=O)c4ccc(CN5CCN(C)CC5)c(C(F)(F)F)c4)c3)ccc2c1`, for which the growth with DU-145 prostate is -32.8% (active); with K-562 leukemia, -70.8% (active); in the test on MALME-3M melanoma, -91.8% (active); with MDA-MB-231 breast, -82.7% (active); in the test with RXF 393 renal, -75.7% (active); with SF-268 CNS, -55.2% (active). Moreover, the growth is -97.7% (active) in the test with SF-295 CNS, -99.8% (active) in the test with SF-539 CNS, -83.9% (active) with UACC-257 melanoma and -50.1% (active) with M14 melanoma.
